According to PubChem BioAssay AID2111 (National Center for Advancing Translational Sciences (NCATS), 2009):
Active and inactive are the calls of the source. The call rests on the fitted dose curve; in most records, active means well fitted curve in either direction with a large enough effect; inconclusive means small, poorly fitted or top-dose-only effect; inactive means no such curve, though single readings can be large or run the other way.

Each molecule was assayed against Lysosomal alpha-glucosidase (Homo sapiens) (UniProt P10253) (assay: Confirmation of Inhibitors and Activators of Human alpha-Glucosidase From Spleen Homogenate Using an Alternate Red Fluorescent Susbtrate). Conditions: resorufin-glucoside fluorescence; series mostly up to 62.8 µM.
Description: NIH Chemical Genomics Center [NCGC] NIH Molecular Libraries Probe Production centers Network [MLPCN] MLPCN Grant: 1R03MH084841-01 Assay Submitter (PI): Wei Zheng NCGC Assay Overview: Alpha-glucosidase is responsible for hydrolysis of terminal, non-reducing 1,4-linked alpha-D-glucose residues with release of alpha-D-glucose. It is a lysosomal hydrolase that is required for the degradation of a small percentage (1-3%) of cellular glycogen in human. Deficiency of this enzyme results in glycogen-storage disease type II (GSDII), also referred to as Pompe disease, an autosomal recessive disorder. Structurally normal glycogen is accumulated in lysosomes and cytoplasm in affected patients, primarily in muscle tissues. Excessive glycogen storage within lysosomes may interrupt normal functioning of other organelles and leads to cellular injury. In turn, this leads to enlargement and dysfunction of the entire organ involved (eg, cardiomyopathy and muscle weakness). It has reported that the improper folding and trafficking of alpha-glucosidase resultinged from the genetic mutations may account for a significant number of Pomrope patients. […] We optimized this alpha-glucosidase assay in 1536-well plate format for identifying the novel small molecule inhibitors with the structures other than the sugar analogs in order to develop the new pharmacological chaperones. In particular, this assay is directed towards discovering compounds active in a more natural setting, tissue homogenate, that may have been missed by screens of the purified enzyme under more stringent conditions. This assay attempted to confirm hits from the primary screening using an alternate fluor than the primary screen used.
NCGC Assay Protocol Summary: This is a fluorogenic enzyme assay with Resorufin-alpha-D-glucopyranoside as the substrate and human spleen homogenate containing alpha-glucosidase as the enzyme preparation. Upon hydrolysis of this fluorogenic substrate, the resulting product, resorufin (which excites at 573 nm and emits at 610 nm) can be detected by a fluorescence plate reader. Data were normalized to the controls for basal activity (without enzyme) and 100% activity (with enzyme). The AC50 values were determined from concentration-response data modeled with the standard Hill equation. Assay buffer: 50 mM citric acid (titrated with potassium phosphate to pH 5.0), 0.01% Tween-20 (pH 5.0 is an optimal condition for this enzyme assay) 1536-well assay protocol for the alpha-glucosidase from human spleen homogenate: (1) Add 2 ul/well spleen homogenate (1 ug) (2) Add 23 nL compounds in DMSO solution. The final titration was 0.5 nM to 58 uM. (3) Add 2 ul of substrate (1 mM final) (4) Incubate at 37 C for 40 min (5) Add 2 ul stop solution (1M NaOH and 1M Glycine mixture, pH 10) (6) Detect the assay plate in a ViewLux plate reader (PerkinElmer) with […]. Keywords: Alpha-glucosidase, Pompe Disease, pharmacological chaperone, chaperone therapy, high throughput screening, alpha-glucosidase inhibitor, MLSMR, MLSCN, NIH Roadmap, qHTS and NCGC

Row | SMILES | Potency
1 | CCCN1CNc2c(c(=O)[nH]c(=S)n2CCCc2ccccc2)C1 | 35.5 µM (active)
2 | CCCN1CNc2c(c(=O)[nH]c(=S)n2CCc2ccsc2)C1 | 28.2 µM (active)
3 | CCCN1CNc2c(c(=O)[nH]c(=S)n2CCc2c(OC)cccc2OC)C1 | 35.5 µM (active)
4 | CC(=O)Nc1ccc(S(=O)(=O)N2CCN(c3ccc(C(C)=O)cc3)CC2)cc1 | inactive
5 | CC(=O)c1ccc(N2CCN(S(=O)(=O)c3ccc4c(c3)C(=O)OC4)CC2)cc1 | inactive
6 | Cc1ccc(N2CCN(S(=O)(=O)c3ccc4c(c3)CC(=O)N4)CC2)cc1 | inactive
7 | COc1ccc(C#Cc2c[nH]c(=O)c3cncnc23)cc1OC | inactive
8 | Clc1ncc(C#Cc2ccccc2)c2ncncc12 | inactive
9 | COc1ccc(CCn2c3c(c(=O)[nH]c2=S)CN(C)CN3)cc1OC | 31.6 µM (active)
10 | CCCN1CNc2c(c(=O)[nH]c(=S)n2CCc2cc(OC)ccc2OC)C1 | 12.6 µM (active)
11 | CCCN1CNc2c(c(=O)[nH]c(=S)n2CCc2cccc(C)c2C)C1 | 3.98 µM (active)
12 | COc1ccc(C#Cc2cnc(Cl)c3cncnc23)cc1OC | inactive
13 | COc1ccc(CCn2c(=S)[nH]c(=O)c3c(C)cc(C)nc32)cc1OC | inactive
14 | CCCN1CNc2c(c(=O)[nH]c(=S)n2CCc2cc(C)cc(C)c2)C1 | 4.47 µM (active)
15 | CC(=O)N1CCN(S(=O)(=O)c2ccc3c(c2)CC(=O)N3)CC1 | 14.9 µM [inhibitor] (active)
16 | CCCN1CNc2c(c(=O)[nH]c(=S)n2CCc2c(Cl)cccc2Cl)C1 | 5.01 µM (active)
17 | CCCN1CNc2c(c(=O)[nH]c(=S)n2CCc2cccc(Cl)c2Cl)C1 | 0.891 µM (active)
18 | CC(=O)c1ccc(N2CCN(S(=O)(=O)c3ccc4c(c3)OCC(=O)N4)CC2)cc1 | inactive
19 | CC(=O)c1ccc(N2CCN(S(=O)(=O)c3ccc4c(c3)CCCN4C(C)=O)CC2)cc1 | inactive
20 | CC(=O)c1ccc(N2CCN(S(=O)(=O)c3ccc4c(c3)oc(=O)n4C)CC2)cc1 | inactive

Row | SMILES | Potency
21 | CC(=O)c1ccc(N2CCN(S(=O)(=O)c3ccc4c(c3)n(C)c(=O)n4C)CC2)cc1 | inactive
22 | CCCN1CNc2c(c(=O)[nH]c(=S)n2CCC(C)C)C1 | inactive
23 | O=C1Cc2cc(S(=O)(=O)N3CCN(c4ccc(O)cc4)CC3)ccc2N1 | 11.9 µM [inhibitor] (active)
24 | CCCN1CNc2c(c(=O)[nH]c(=S)n2CCc2ccc(C)cc2)C1 | 14.1 µM (active)
25 | CC(=O)c1ccc(N2CCN(S(=O)(=O)c3ccc4c(c3)CCCC(=O)N4)CC2)cc1 | inactive
26 | CCCN1CNc2c(c(=O)[nH]c(=S)n2CCc2ccc(C)c(C)c2)C1 | 7.94 µM (active)
27 | N#Cc1ccc(N2CCN(S(=O)(=O)c3ccc4c(c3)CC(=O)N4)CC2)cc1 | 1.63 µM [inhibitor] (active)
28 | O=Cc1ccc(N2CCN(S(=O)(=O)c3ccc4c(c3)CC(=O)N4)CC2)cc1 | 5.17 µM [inhibitor] (active)
29 | COC(=O)c1ccc(N2CCN(S(=O)(=O)c3ccc4c(c3)CC(=O)N4)CC2)cc1 | 1.16 µM [inhibitor] (active)
30 | COc1ccc(CCn2c(=S)[nH]c(=O)c3nccnc32)cc1OC | inactive
31 | CC(=O)c1ccc(N2CCN(S(=O)(=O)c3ccc4[nH]c(=O)oc4c3)CC2)cc1 | inactive
32 | O=S(=O)(c1ccc(Cl)cc1)N1CCN(c2nc(-c3cccs3)nc3ccccc23)CC1 | inactive
33 | CC(=O)c1ccc(N2CCN(S(=O)(=O)c3ccc4c(c3)CCC(=O)N4)CC2)cc1 | inactive
34 | CCCN1CNc2c(c(=O)[nH]c(=S)n2CCc2cccc(C)c2)C1 | 15.8 µM (active)
35 | CCCN1CNc2c(c(=O)[nH]c(=S)n2CCc2ccc(OC)cc2OC)C1 | 8.91 µM (active)
36 | CC(=O)c1ccc(N2CCN(S(=O)(=O)c3ccc4c(c3)CC(C)N4C(C)=O)CC2)cc1 (stereo not given) | inactive
37 | CCCN1CNc2c(c(=O)[nH]c(=S)n2CCc2ccc(Cl)c(Cl)c2)C1 | 8.91 µM (active)
38 | CCCN1CNc2c(c(=O)[nH]c(=S)n2CCc2ccc(C)cc2C)C1 | 11.2 µM (active)
39 | CCCN1CNc2c(c(=O)[nH]c(=O)n2CCc2ccc(OC)c(OC)c2)C1 | 15.8 µM (active)
40 | O=c1[nH]cc(C#Cc2ccccc2)c2ncncc12 | inactive
